{
  "source": "PubChem BioAssay (NCI)",
  "note": "About 83,000 compounds went through this panel and 20% of them were active in at least one assay; those are over-represented in the sample as a whole.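 Cell lines were cultured in 96-well plates, exposed to a single compound concentration, and assessed for percent growth 48 hours later.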 Active and inactive are the calls of the source. Rule for the calls: active = growth percent below 10; inactive = the rest.",
  "data": [
    {"tested_on": "NCI-H226 lung", "experiment": "NCI-60 one-dose screen, 48 h (100 = growth as untreated, 0 = no growth, -100 = all killed)", "settings": "10 µM unless noted", "values": [
      {"smiles": "CN1CCN(CCCOc2ccc3nc(Nc4ccc(F)c(F)c4)ccc3c2)CC1", "growth": "62.9% (inactive)"},
      {"smiles": "CC(CN1CCCCC1)C(=O)c1ccccc1", "note": "(centres undefined)", "growth": "103% (inactive)"},
      {"smiles": "Cc1cc(/C=C\\c2ccc3ccccc3[n+]2C)c(O)c2ncccc12", "growth": "-35.5% (active)"},
      {"smiles": "COc1ccc2cc(-c3cc(OC)c(OC)c(OC)c3)c(=O)oc2c1", "growth": "78.4% (inactive)"},
      {"smiles": "Cc1ccc(C2SCC(=O)N2Cc2ccccc2)cc1", "note": "(centres undefined)", "growth": "96% (inactive)"},
      {"smiles": "Cc1ccc(S(=O)(=O)Oc2cc(OS(=O)(=O)c3ccc(C)cc3)cc(OS(=O)(=O)c3ccc(C)cc3)c2)cc1", "growth": "101% (inactive)"},
      {"smiles": "CS(=O)c1cccc(-c2ccc3nc(N)n(-c4ccc(C(F)(F)F)cc4)c(=O)c3c2)c1", "note": "(centres undefined)", "growth": "90.9% (inactive)"},
      {"smiles": "Clc1ccc(-c2c3ccc(=[N+]4CCCCC4)cc-3oc3cc(N4CCCCC4)ccc23)cc1", "growth": "-87.6% (active)"},
      {"smiles": "O=C1Nc2ccccc2/C1=C/c1cn(C(=O)c2c(Cl)cccc2Cl)c2ccccc12", "growth": "48.2% (inactive)"},
      {"smiles": "CC1CC(C(C)(C)C)C(=O)C(C(C)(C)C)C1", "note": "(centres undefined)", "growth": "98.8% (inactive)"},
      {"smiles": "COc1ccc(-c2nc(SCCC(C)C)nc(N/N=C\\c3ccccc3O)c2C#N)cc1", "growth": "84.4% (inactive)"},
      {"smiles": "O=C1CCc2c(sc3[nH]c(=S)n(-c4ccc(OC(F)(F)F)cc4)c(=O)c23)C1", "growth": "72.4% (inactive)"},
      {"smiles": "CC(C)CC(NC(=O)CN(Cc1ccccc1)S(C)(=O)=O)C(=O)O", "note": "(centres undefined)", "growth": "104% (inactive)"},
      {"smiles": "COc1cc(N=Nc2ccc(N)cc2)c(OC)cc1N=Nc1ccccc1.[Cl][Zn][Cl]", "growth": "104% (inactive)"},
      {"smiles": "CCC1(C2CCCC2)NC(=O)NC1=O", "note": "(centres undefined)", "growth": "101% (inactive)"},
      {"smiles": "Cc1ccc(C(=O)C2=C(O)C(=O)N(Cc3cccnc3)C2c2ccccc2F)o1", "note": "(centres undefined)", "growth": "96.5% (inactive)"},
      {"smiles": "COc1cccc(-c2nc3sccn3c2/C=C/C(=O)c2ccc(C(F)(F)F)cc2)c1", "growth": "88.6% (inactive)"},
      {"smiles": "COc1ccc2c(c1)C(=O)/C(=C/c1ccc(OCC(=O)Nc3nccs3)cc1)O2", "growth": "94.1% (inactive)"},
      {"smiles": "CC/C=C/C/C=C/C/C=C/C/C=C/C/C=C/C/C=C/CCC(=O)Nc1ccn([C@@H]2O[C@H](CO)[C@@H](O)C2(F)F)c(=O)n1", "growth": "8.09% (active)"},
      {"smiles": "NC(=N\\N=C/c1ccccc1[N+](=O)[O-])/C(N)=N\\N=C/c1ccccc1[N+](=O)[O-]", "growth": "107% (inactive)"},
      {"smiles": "O=C(Cc1ccc(F)c(F)c1)Nc1cc(C2(C(F)(F)F)CC2)nn1Cc1ccccc1", "growth": "8.26% (active)"},
      {"smiles": "O=C(/C=C/c1ccc(Cl)nc1)c1ccc(Cl)cc1Cl", "growth": "103% (inactive)"},
      {"smiles": "O=C(Nc1ccccc1Cl)Oc1ccc(-c2ccccc2)cc1", "growth": "103% (inactive)"},
      {"smiles": "CN(c1ccccc1)c1ccc2c(c1)OCCC21CC1Nc1cnccc1C(=O)O", "note": "(centres undefined)", "growth": "63.9% (inactive)"}
    ]}
  ]
}
